Source: PubChem BioAssay (several laboratories)
Most compounds without a hit are left out; they make up all but 6.2% or so of the library.
Cardio protect: modulators protecting cardiomyocytes from myocardial damage; H9c2 cardiomyocytes, H2O2 injury protection, ATPLite, 2 h; protection from H2O2 cell death, % at 20 µM; 360,000 tested, 0.63% active; AID 588492;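 active = compounds giving at least 50% protection of heart cells from peroxide-induced death in the single-dose screen, raw or plate-pattern-corrected value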;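 also: 0% = DMSO wells with peroxide and 100% = DMSO wells without peroxide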
NR3A LBD binder: NR3A (human) ligand-binding domain modulation. NR3A LBD differential scanning fluorimetry, Tm shift; 0% = protein alone, 100% = glycine-bound protein. Tm shift relative to glycine control, % at 25 µM. 340,000 tested, 2.5% active. AID 1259313;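 active = melting temperature shift of at least 10% of the positive control shift, at one fixed dose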
AHR act: human AHR activation; P35869; AHR-responsive luciferase reporter cells, luminescence; activation, % at 5 µM; 320,000 tested, 2.5% active; in the data active = activation above about 47%;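 also: 0% = vehicle wells and 100% = reference agonist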
Target sequence (P35869 whole entry, looked up): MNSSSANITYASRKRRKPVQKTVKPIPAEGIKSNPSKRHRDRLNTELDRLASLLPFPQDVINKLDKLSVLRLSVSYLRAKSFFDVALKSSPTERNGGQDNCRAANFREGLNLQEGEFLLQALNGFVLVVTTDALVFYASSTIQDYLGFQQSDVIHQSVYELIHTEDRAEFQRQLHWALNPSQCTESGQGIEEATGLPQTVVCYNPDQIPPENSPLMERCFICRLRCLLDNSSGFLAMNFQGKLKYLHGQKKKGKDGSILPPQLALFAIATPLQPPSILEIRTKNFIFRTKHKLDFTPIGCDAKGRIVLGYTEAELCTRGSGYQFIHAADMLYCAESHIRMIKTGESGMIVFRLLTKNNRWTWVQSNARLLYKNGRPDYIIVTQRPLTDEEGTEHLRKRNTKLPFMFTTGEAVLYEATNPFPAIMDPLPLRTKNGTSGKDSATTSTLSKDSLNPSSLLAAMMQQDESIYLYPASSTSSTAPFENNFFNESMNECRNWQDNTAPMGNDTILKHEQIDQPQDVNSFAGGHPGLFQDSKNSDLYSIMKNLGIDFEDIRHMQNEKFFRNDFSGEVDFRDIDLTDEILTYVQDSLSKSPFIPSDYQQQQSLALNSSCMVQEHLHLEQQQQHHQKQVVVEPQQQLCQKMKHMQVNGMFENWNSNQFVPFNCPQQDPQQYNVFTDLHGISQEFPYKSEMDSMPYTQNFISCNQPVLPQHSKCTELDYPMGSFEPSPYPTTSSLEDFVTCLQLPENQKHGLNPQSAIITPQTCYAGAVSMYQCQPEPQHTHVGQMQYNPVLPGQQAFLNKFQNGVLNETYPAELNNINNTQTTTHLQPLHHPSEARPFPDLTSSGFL
Mot1-301 SUMO: SUMOylation pathway inhibition by Mot1-301 growth rescue; S. cerevisiae Mot1-301 growth rescue, ATP luminescence, 38.5C; percent above DMSO median, 100 means doubled; growth rescue, % at 18.8 µM; 320,000 tested, 1% active;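 active = every valid replicate shows activation above 250% relative to neutral control wells; inactive = the rest, any valid replicate at or below 250%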;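 also: OY570 slx delta 5 strain wells were the positive control but not used for scaling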
AI-2 QS modul: modulates the Vibrio harveyi AI-2 quorum sensing system; Vibrio harveyi JMH597 AI-2 luminescence/OD600 ratio, 9 h; stronger effect = lower value; strain lacks LuxN and CqsS sensors; 0 = neutral-control median; activity change, % at 7.5 µM; 300,000 tested, 0.4% active; AID 2094; in the data active = activity change below about -75%, passing the limit was not always enough;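 also: luminescence divided by OD600 gain over 9 h not by final OD600 alone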
NTR1 ag: NTR1 (human) agonism; NTR1-U2OS beta-arrestin-GFP spot imaging, agonist mode; activation, % at 20 µM; P30989; 330,000 tested, 0.17% active;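 active = activation at or above 40% of the spot to cytoplasm intensity ratio, with at least 20 cells analyzed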;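 also: 0% = DMSO without peptide and 100% = 100 nM NTR1 peptide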
NTR1 ag confirm: NTR1 (human) agonism, confirmed. 480 tested, 38% active. NTR1-U2OS beta-arrestin-GFP translocation imaging. activation, % at 20 µM. shares compounds with NTR1 ag;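 active = mean activation at 20 µM of at least 40%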;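 also: 0% = DMSO without peptide and 100% = 100 nM NTR1 peptide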
The depositor's hits bear a star; . = no result shown.

SMILES	Cardio protect	NR3A LBD binder	AHR act	Mot1-301 SUMO	AI-2 QS modul	NTR1 ag	NTR1 ag confirm
O=C(Nc1ccc(Cl)cc1)/C(=C/c1cccc(O)c1)c1nc2ccccc2s1	-17.6	26.4*	4.2	35.9	41.3	49.2*	56.5*
O=C1c2ccc(Cl)cc2S(=O)(=O)c2cccc(C(=O)N3CCC(Cc4ccccc4)CC3)c21	-3.7	-6.0	1.8	-23.1	.	52.4*	80.4*
CC(C)(C)NC(=O)C(c1ccc(F)cc1)N(C(=O)CCC(=O)Nc1ccccn1)C1CCCC1 (stereo not given)	3.2	1.0	-1.3	-9.6	13.8	-0.4	.
COc1cc(OC)c2c(N)c(C#N)c(C(F)(F)C(F)(F)F)nc2c1	-2.8	-0.7	24.5	8.9	4.4	-2.5	.
COc1ccc(CCNC(=O)CSc2nc(=O)n3cc(C)ccc3n2)cc1OC	3.8	1.9	-2.9	-3.4	8.9	0.4	.
Oc1ccccc1/C=N/Nc1cc(N2CCCC2)nc(N2CCCC2)n1	-12.6	-4.5	13.1	-0.9	18.4	40.4*	26.8
COc1ccccc1-c1cn[nH]c1-c1ccc(OCc2ccccc2F)cc1O	-12.2	9.7	4.7	9.2	0.8	40.0*	2.4
Cc1ccc2[nH]c3c(N4CCN(Cc5ccccc5)CC4)ncnc3c2c1	-25.4	-9.2	65.1*	13.1	41.8	43.3*	22.3
CCOc1cc(/C=C2\C(=O)ON=C2C)ccc1OCc1ccccc1	-12.9	6.3	0.8	0.7	20.2	59.8*	84.3*
CC(=O)c1cccc(NC(=O)CNC(=O)Cc2ccccc2)c1	4.9	2.8	15.4	8.4	13.0	-0.2	.
C=CCN1C(=O)c2ccccc2C1(O)Cc1ccccc1 (stereo not given)	-0.1	-1.0	1.1	105.5	3.8	0.9	.
O=C(Nc1nccs1)c1ccccc1Br	0.0	0.1	2.5	94.4	-3.8	-0.5	.
CN(C(=O)c1ccc(NC(=O)Cc2cccc(NC(=O)C3CCCN(C(=O)C4CCCC4)C3)c2)cc1)C1CCCC1 (stereo not given)	-1.7	1.4	1.8	17.1	.	-1.5	.
O=C(Nc1ccc(N2CCN(C(=O)c3ccccc3)CC2)cc1)c1cc2ccccc2o1	36.4	-15.5	-14.5	-17.3	.	63.9*	86.3*
Cc1cccc(N2CCN(C(=O)C3CCN(c4ncnc5c4nc4n5CCCCC4)CC3)CC2C)c1 (stereo not given)	5.5	-1.0	3.1	262.9	.	54.7*	31.3
Cc1[nH]c2ccccc2c1/C=N/Nc1ccccc1[N+](=O)[O-]	-9.1	4.0	28.9	0.2	19.6	40.3*	9.9
O=C(N/N=C/c1ccc(F)cc1)c1cc(-c2ccco2)nc2ccccc12	-9.8	-4.3	11.8	-22.9	29.6	1.0	.
CCOC(=O)C1=C(COC(=O)/C=C/c2cccc([N+](=O)[O-])c2)NC(=O)NC1C (stereo not given)	17.5	2.2	2.0	1.8	-26.2	0.0	.
COc1ccc(C(=O)N/N=C/c2cccc3cccnc23)cc1	17.6	-0.5	4.2	.	34.4	-1.8	.
COc1ccccc1NC(=O)c1ccccc1-c1nc(-c2ccccc2OC)no1	2.5	-1.6	17.1	-8.9	39.2	3.8	.
COc1ccc(-c2sc3cc(OC)c(OC)cc3c2-c2ccc(O)cc2)cc1	-11.6	3.4	18.2	-3.6	.	50.9*	6.9
CCOC(=O)COc1ccc(/C=C/[N+](=O)[O-])c(OCC(=O)OCC)c1	-13.2	0.3	5.2	6.1	3.8	74.5*	69.2*
COc1ccc(C(=O)c2sc3nc(C)cc(-c4cccs4)c3c2N)cc1	-5.3	1.1	.	.	23.4	.	.
Nc1nc(Nc2ccccc2)nc(NC2CCCCC2)c1[N+](=O)[O-]	-15.5	4.1	5.2	-1.4	23.4	86.8*	33.4
Cc1ccc(NC(c2ccccc2)c2nc3ccccc3[nH]c2=O)cc1 (stereo not given)	-6.2	-3.9	12.7	.	58.6	40.2*	8.0
SMILES	Cardio protect	NR3A LBD binder	AHR act	Mot1-301 SUMO	AI-2 QS modul	NTR1 ag	NTR1 ag confirm
Cc1ccc(N2CCN(C(=O)C3CCCN(c4ncnc5c4nc4n5CCCCC4)C3)CC2)c(C)c1 (stereo not given)	-9.5	-0.8	0.4	11.5	-13.1	72.7*	29.5
Cc1ccc2[nH]c(C)c(/C=N/Nc3nc4ccccc4s3)c2c1	7.1	24.3*	65.0*	304.6	50.5	40.9*	36.9
O=C1C=C(c2ccc(C(=O)O)c(Cl)c2)C[C@@H](c2ccc3c(c2)OCO3)C1	-0.8	2.2	-0.5	-14.2	.	-0.9	.
Fc1ccccc1/C=N/n1cnnc1	-0.8	0.3	0.1	544.6	19.0	1.7	.
CC1=NN(c2ccccc2)C(c2ccco2)C1 (stereo not given)	-1.4	-1.0	.	.	.	.	.
CCOC(=O)c1ccc(NC(=O)NCc2ccccn2)cc1	-5.9	-0.6	12.2	-8.0	13.5	-0.3	.
CCCC(=O)Nc1cc(=O)n(C)c(=O)n1C	-10.7	0.6	2.7	-2.1	24.4	17.8	.
O=C1ON=C(c2ccc(Cl)cc2)/C1=C/c1ccc(O)cc1	.	-6.1	5.9	129.3	25.1	66.0*	97.6*
Cc1cc(OCCCC(=O)Nc2cccc(-n3cnnn3)c2)ccc1Cl	-5.7	5.1	2.1	-6.5	-1.6	3.6	.
CCOC(=O)C1=CNS(=O)(=O)NC1CCc1ccccc1 (stereo not given)	-2.3	-0.2	.	.	.	1.2	.
Cc1ccc2c(c1)[nH]c1c(N3CCN(Cc4ccccc4)CC3)ncnc12	-20.7	-12.7	25.6	0.3	28.1	56.2*	7.7
Cc1cc(C(=O)NN)c(C)o1	8.0	-0.8	10.3	-6.4	31.5	1.4	.
O=[N+]([O-])c1ccc(COc2ccc(-c3[nH]ncc3-c3ccccc3)c(O)c2)cc1	-9.4	24.9*	57.2*	-11.3	25.5	41.5*	4.1
CC(C)C[C@H]1CN=C(Nc2ccccc2)N1CC1CCC(C(C)(C)C)CC1 (stereo not given in full)	-23.8	-11.5	0.3	107.5	.	41.5*	57.3*
Cn1ncc2c(Nc3cccc(Cl)c3)nc(Nc3cccc(Cl)c3)nc21	-3.5	31.1*	29.3	127.6	31.4	63.8*	28.9
Cn1c(=O)c2c(ncn2CC(=O)N2CCCc3ccccc32)n(C)c1=O	0.0	-0.8	4.1	17.4	41.3	-1.0	.
CC1CCCC(NCC(O)COC(c2ccc(F)cc2)c2ccc(F)cc2)C1C (stereo not given)	-31.5	0.8	2.6	11.4	27.0	52.5*	27.0
